Activity calls are given as the source filed them.

Experiment [1] deals with Plasmodium falciparum Sir2 (PF13_0152, Sir2A). In words: pfSir2 binders on small-molecule microarrays, primary screen, biochemical, small-molecule microarray, 635 nm fluorescence (AID 1098).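 Further: score merges spot fluorescence intensity with its signal-to-noise ratio.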 Particulars: small-molecule microarray binding, fluorescence 635 nm; higher = more signal.
A short description of experiment [2]: small-molecule microarray binders of probe aDKK1, primary screen, biochemical, biotinylated probe, 635/667 nm fluorescence (AID 1099).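 Further: score merges 667nm spot fluorescence with signal to noise across triplicate slides; reference of the scale not given here.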 Particulars: higher = more signal.
The nature of experiment [3]: small-molecule microarray binders of probe aCHRDL2, primary screen, biochemical, biotinylated probe, 635/667 nm fluorescence (AID 1100). Particulars: higher = more signal.
Experiment [4] in a line: splicing luciferase reporter signal modulators, primary screen, spliceosome inhibition project, cell-based, HEK293, splice +/- reporter (AID 1101).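 Further: HEK293 cells carrying a splicing-competent luciferase reporter gene; test concentration not given here.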 Particulars: luminescence, 24 h, higher = more signal, called active from +8 up or from −8 down. On the technique in general: A reporter such as luciferase makes a cellular process visible.
In experiment [5] the target is Fibroblast growth factor 10 (Homo sapiens) (UniProt O15520). The experiment in a line: FGF10 binders on small-molecule microarrays, primary screen, biochemical, small-molecule microarray, 635 nm fluorescence (AID 1102). Particulars: FGF10 binding, fluorescence 635 nm, higher = more signal.
Chain of Fibroblast growth factor 10 (Homo sapiens) (O15520 whole entry, looked up): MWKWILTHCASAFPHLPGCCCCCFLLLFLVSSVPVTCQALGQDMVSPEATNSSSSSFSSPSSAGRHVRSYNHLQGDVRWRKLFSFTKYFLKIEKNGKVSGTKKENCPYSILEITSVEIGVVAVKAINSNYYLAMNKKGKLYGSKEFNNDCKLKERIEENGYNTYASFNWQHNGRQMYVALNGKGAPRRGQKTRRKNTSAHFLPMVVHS
The test system of experiment [6] is glycogen synthase kinase-3 (GSK3A per assay name; protocol says GSK3B). The experiment in a line: GSK3 binders on small-molecule microarrays, primary screen, biochemical, small-molecule microarray, 635 nm fluorescence, GSK3A (AID 1103). Further: the record names both GSK3A and GSK3B. Particulars: small-molecule microarray binding, fluorescence 635 nm; higher = more signal.
Experiment [7] has as its target Epidermal growth factor receptor (Homo sapiens) (UniProt P00533). The experiment in a line: EGFR binders on small-molecule microarrays, primary screen, biochemical, small-molecule microarray, 635 nm fluorescence (AID 1104).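 Further: score merges 667 nm emission intensity with spot signal to noise over triplicate slides.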 Particulars: EGFR binding, higher = more signal.
The target of experiment [8] is Follistatin-related protein 3 (Homo sapiens) (UniProt O95633). In words: FSTL3 binders on small-molecule microarrays, primary screen, biochemical, small-molecule microarray, 635 nm fluorescence (AID 1105).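 Further: score merges emission near 667 nm and signal to noise per printed spot across three slides.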 Particulars: FSTL3 binding, higher = more signal.
Chain of Follistatin-related protein 3 (Homo sapiens) (O95633 whole entry, looked up): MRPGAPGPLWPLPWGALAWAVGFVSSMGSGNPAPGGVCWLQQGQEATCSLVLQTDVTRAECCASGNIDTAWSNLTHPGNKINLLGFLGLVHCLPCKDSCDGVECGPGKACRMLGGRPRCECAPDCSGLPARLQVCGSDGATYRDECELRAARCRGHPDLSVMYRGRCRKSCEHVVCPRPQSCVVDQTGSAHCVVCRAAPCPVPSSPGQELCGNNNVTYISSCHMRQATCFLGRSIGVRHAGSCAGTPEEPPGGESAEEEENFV
Experiment [9] concerns the target Dickkopf-related protein 1 (Homo sapiens) (UniProt O94907). In words: DKK1 binders on small-molecule microarrays, primary screen, biochemical, small-molecule microarray, 635 nm fluorescence scan (AID 1106).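 Further: score merges emission near 667 nm with signal to noise over three replicate slides.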 Particulars: DKK1 binding, higher = more signal.
In experiment [10] the test system is Inhibin beta A chain (activin A). The experiment in a line: INHBA (activin A) binders on microarrays, primary screen, biochemical, small-molecule microarray, 635 nm fluorescence scan (AID 1107).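 Further: mouse activin A protein probed at 4.33 µg/mL on printed slides; score merges bound-protein fluorescence near 667 nm with spot signal-to-noise.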 Particulars: small-molecule microarray binding, higher = more signal.

Chain of Epidermal growth factor receptor (Homo sapiens) (P00533 whole entry, looked up): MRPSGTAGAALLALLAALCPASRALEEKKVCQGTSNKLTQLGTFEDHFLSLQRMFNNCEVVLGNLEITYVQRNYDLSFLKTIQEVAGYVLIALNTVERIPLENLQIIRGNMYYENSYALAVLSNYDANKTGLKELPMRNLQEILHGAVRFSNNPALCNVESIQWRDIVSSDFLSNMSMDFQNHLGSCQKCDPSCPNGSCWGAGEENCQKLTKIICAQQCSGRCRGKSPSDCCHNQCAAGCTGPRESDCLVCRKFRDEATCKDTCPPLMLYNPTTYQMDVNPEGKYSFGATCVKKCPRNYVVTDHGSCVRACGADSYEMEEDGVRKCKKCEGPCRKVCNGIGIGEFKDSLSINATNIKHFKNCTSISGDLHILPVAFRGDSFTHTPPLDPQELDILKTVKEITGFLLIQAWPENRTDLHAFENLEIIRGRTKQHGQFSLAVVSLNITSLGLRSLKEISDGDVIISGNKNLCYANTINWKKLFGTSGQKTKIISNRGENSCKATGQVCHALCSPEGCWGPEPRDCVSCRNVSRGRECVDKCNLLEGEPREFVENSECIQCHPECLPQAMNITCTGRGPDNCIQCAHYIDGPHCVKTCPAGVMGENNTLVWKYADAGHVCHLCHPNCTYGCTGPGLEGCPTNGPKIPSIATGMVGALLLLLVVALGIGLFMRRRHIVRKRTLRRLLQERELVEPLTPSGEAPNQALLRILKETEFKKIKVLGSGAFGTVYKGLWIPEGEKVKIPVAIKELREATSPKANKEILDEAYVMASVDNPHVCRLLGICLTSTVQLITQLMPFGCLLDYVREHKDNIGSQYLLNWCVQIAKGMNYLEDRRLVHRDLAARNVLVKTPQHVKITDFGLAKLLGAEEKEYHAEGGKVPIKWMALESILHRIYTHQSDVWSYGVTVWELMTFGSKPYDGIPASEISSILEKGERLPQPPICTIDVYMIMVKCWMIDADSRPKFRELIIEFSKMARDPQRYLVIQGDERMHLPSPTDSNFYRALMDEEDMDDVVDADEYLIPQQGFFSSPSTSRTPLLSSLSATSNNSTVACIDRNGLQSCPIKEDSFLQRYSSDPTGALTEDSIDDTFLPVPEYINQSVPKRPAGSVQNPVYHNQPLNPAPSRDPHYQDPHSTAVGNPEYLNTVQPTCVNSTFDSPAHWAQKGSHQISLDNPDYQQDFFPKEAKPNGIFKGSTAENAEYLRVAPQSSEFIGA
Chain of Dickkopf-related protein 1 (Homo sapiens) (O94907 whole entry, looked up): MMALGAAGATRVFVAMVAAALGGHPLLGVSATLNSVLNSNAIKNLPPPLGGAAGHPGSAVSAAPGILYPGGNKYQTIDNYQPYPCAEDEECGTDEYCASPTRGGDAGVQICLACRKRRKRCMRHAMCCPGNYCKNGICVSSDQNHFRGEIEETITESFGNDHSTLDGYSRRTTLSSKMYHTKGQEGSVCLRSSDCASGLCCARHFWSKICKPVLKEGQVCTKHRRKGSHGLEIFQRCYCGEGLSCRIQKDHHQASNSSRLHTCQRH

In the case of `CS(=O)(=O)CCOC(=O)C1=CC(c2ccc(CO)cc2)=CC(c2cccs2)N(Cc2cccc(OC(F)(F)F)c2)C=C1C(=O)OCCS(C)(=O)=O` (stereo not given), the composite z-score in [1] was 0.472; in experiment [2], 0.15; in [3], 0.211; in [5], 1.02; in experiment [6], 0.88; in experiment [7] it was 0.084. Besides, the results for the composite z-score in [8], in experiment [9] and in [10] were 0.919, 0.353 and 1.33, respectively. Also, in [4], the z-score was -0.164 (inactive).
Regarding `CC(C)C[C@@H]1NC(=O)[C@@H]2C[C@H](C(=O)NCCCCN(C)C)[C@H](c3ccc(O)cc3)N2C1=O`, the composite z-score was 0.791 in [1]; 0.147 in experiment [2]; 0.874 in experiment [3]; -1.42 in experiment [5]; -0.439 in [6]; -1.29 in experiment [7]. Moreover, the composite z-score in experiment [8] is -0.401; in [9], -0.283; in experiment [10] it was -0.134. The z-score in experiment [4] was 0.619 (inactive).
Regarding `Cc1ccccc1/C=C/C=O`, the composite z-score was 0.939 in experiment [1]; -0.275 in experiment [2]; 0.297 in experiment [3]; -0.435 in experiment [5]; -1.09 in experiment [6]; -0.813 in [7]. The composite z-score in experiment [8] was -0.303; in experiment [9], -0.243; in experiment [10], 0.612. In addition, the z-score in experiment [4] is -0.0672 (inactive).
As for `[N-]=[N+]=NCc1ccccc1C[C@]1(C(=O)N2CCOCC2)N=C(c2ccc(OCCCO)cc2)O[C@H]1c1ccccc1`, the composite z-score in experiment [1] was 0.947; in [2] it was 0.102; in [3], 0.904; in experiment [5], 1.39; in [6], 0.551; in [7], -0.458. The results for the composite z-score in experiment [8], in experiment [9] and in experiment [10] were 0.223, -0.774 and 0.275, respectively. Besides, in experiment [4], the z-score was -1.18 (inactive).
With `COc1ccc([Si](C)(C)[C@@H]2[C@@H](CCO)O[C@]3(C(=O)N(Cc4cccc(N(C=O)c5ccccc5)c4)c4ccccc43)[C@H]2C)cc1`, the composite z-score in [1] was 0.883; in experiment [2], 0.0396; in experiment [3], 0.541; in [5], -0.0644; in [6], 0.364; in experiment [7], -0.222. Moreover, the composite z-score in [8] is -0.0339; in experiment [9] it was -0.0116; in experiment [10], 1.03. In addition, the z-score in experiment [4] is -2.49 (inactive).
Regarding `C=C[C@@H](C)[C@@H](OC(=O)Nc1ccc(OC)cc1)c1ccc(O)c2ccccc12`, the composite z-score in [1] was 1.13; in experiment [2], -0.241; in experiment [3], -0.576; in experiment [5], 0.856; in experiment [6], 0.357; in experiment [7], 0.762. For the same molecule, the composite z-score came out at 0.723 in experiment [8], 0.475 in experiment [9] and 1.24 in [10]. In addition, the z-score in experiment [4] is -0.0898 (inactive).
Regarding `[N-]=[N+]=Nc1ccccc1[C@@H]1OC(c2ccc(OCCCO)cc2)=N[C@]1(CCS(=O)(=O)c1ccccc1)C(=O)N1CCCCC1`, the composite z-score in [1] is 1.39; in experiment [2], 1.63; in experiment [3] it was 1.41; in experiment [5], 1.05; in [6] it was 0.85; in experiment [7], 0.098. Moreover, the composite z-score was 0.811 in [8], -0.423 in [9] and 1.36 in [10]. Also, in experiment [4], the z-score is -0.261 (inactive).
Take `NC(=O)NCC#Cc1ccc2c(c1)[C@]1(C(=O)N2)[C@H](C(=O)NC[C@H](O)c2ccccc2)[C@H]2C(=O)O[C@H](c3ccccc3)[C@H](c3ccccc3)N2[C@@H]1c1ccccc1OCCO`: the composite z-score in experiment [1] is 1.3; in [2], -0.0611; in experiment [3], 0.729; in experiment [5], 0.588; in experiment [6] it was -0.425; in experiment [7], 0.143. The composite z-score in experiment [8] was -0.0845; in experiment [9], -1.04; in experiment [10], 0.286. Moreover, the z-score in experiment [4] was -0.416 (inactive).
Consider `CC1CC/C=C\[C@H]2OC34C=CCN(CCN5CCOCC5)C(=O)[C@H]3N(CCCCCO)C(=O)[C@@H]4C2C(=O)O1` (stereo not given in full), for which the composite z-score is -0.31 in experiment [1]; -0.605 in experiment [2]; -0.824 in experiment [3]; -0.352 in experiment [5]; -0.444 in [6]; -0.559 in experiment [7]. Further, the composite z-score was -0.507 in experiment [8], -0.0732 in [9] and 1.01 in experiment [10]. Besides, the z-score in experiment [4] is -0.282 (inactive).
`O=C1OCC=C[C@H]2OC34C=CCN(c5ccc6ccccc6c5)C(=O)[C@H]3N(CCO)C(=O)[C@@H]4[C@@H]12` (stereo not given in full): the composite z-score in experiment [1] was 1.07; in [2] it was 0.134; in experiment [3], 0.947; in [5], -0.455; in experiment [6], -0.657; in [7], -1.49. Moreover, the composite z-score is -1.33 in experiment [8], -2.42 in experiment [9] and 0.589 in [10]. For the same molecule, the z-score in experiment [4] is -0.461 (inactive).
As for `O=C1C2C=CC(C(O)c3ccc(Br)cc3)N(n3cnnc3)C2C(=O)N1Cc1ccccc1` (stereo not given), the composite z-score amounted to 1.11 in experiment [1]; 0.578 in [2]; 0.479 in [3]; 0.946 in experiment [5]; 1.07 in experiment [6]; 0.406 in experiment [7]. The composite z-score is 0.819 in experiment [8], 0.0363 in [9] and -0.0003 in [10]. Further, in experiment [4], the z-score was 0.696 (inactive).
Take `C=C(C(=O)CC[C@H](OC(=O)c1cccnc1)c1ccccc1OCCO)C(C)C`: the composite z-score in experiment [1] was 1.14; in experiment [2], -0.109; in experiment [3], -0.0641; in [5], 1.56; in experiment [6], 0.98; in experiment [7], 1.25. In addition, the composite z-score in experiment [8] was 1.13; in [9], 0.962; in experiment [10], 1.11. Moreover, the z-score in experiment [4] is 3.21 (inactive).
For `CCOC(=O)C[C@H]1[C@H](OC(=O)c2ccccc2-c2ccccc2)[C@@H](NC(=O)c2ccc(-c3ccccc3)cc2)c2cc(OCCCO)ccc2N1C(=O)c1ccccc1`, the composite z-score in [1] is 0.154; in experiment [2] it was 0.319; in experiment [3], -0.181; in [5], 0.888; in experiment [6] it was 0.425; in [7], 0.31. Besides, the composite z-score in experiment [8] was 0.645; in experiment [9] it was 0.531; in experiment [10], -0.0094. Also, the z-score in experiment [4] was 0.119 (inactive).
